The results in this text go back to PubChem BioAssay (NCI).

Compounds without any hit were thinned out: in the full panel of roughly 83,000, 20% have a hit.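 How to read the values: 0–100, growth inhibition (40 = 60% inhibited); 0, no net growth; -100 to 0, cell death (-40 = 40% of starting cells died; -100 = all dead).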 Unmarked numbers belong to inactive results. Active and inactive are the calls of the source. The calls were made as follows: active = growth percent below 10; inactive = the rest.

Test in all cases: NCI-60 one-dose screen, 48 h (100 = growth as untreated, 0 = no growth, -100 = all killed)
Holding throughout (settings): 10 µM unless noted

Test [1] concerns DU-145 prostate.
The test system of test [2] is K-562 leukemia.
The subject of test [3] is MALME-3M melanoma.
Test [4] relates to MDA-MB-231 breast.
The subject of test [5] is RXF 393 renal.
Test [6] has as its system SF-268 CNS.
Test [7] deals with SF-295 CNS.
For test [8], the system named is SF-539 CNS.
In test [9] the test system is UACC-257 melanoma.
Test [10] concerns M14 melanoma.
Test [11] relates to HCT-15 colon.
For test [12], the system named is HT29 colon.
Test [13] has as its system SNB-75 CNS.
Test [14] relates to SNB-19 CNS.
Test [15] concerns U251 CNS.
In test [16] the test system is PC-3 prostate.
Test [17] deals with SK-MEL-5 melanoma.
The subject of test [18] is UACC-62 melanoma.
Test [19] relates to LOX IMVI melanoma.
Test [20] concerns SK-MEL-28 melanoma.

As to `C=CCn1c(C)nc2cc(Nc3nc(N4CCCC4)nc4nc[nH]c34)ccc21`, the growth in test [1] is 48.2%; in test [2], -9.1% (active); in test [3], -29.3% (active); in test [4], -25% (active); in [5], 54.4%; in test [6], 29.3%. Also, the growth is 31.2% in test [7]; -18.7% (active) in test [8]; 60.9% in test [9]; 28.8% in test [10]; 94.4% in test [11]; 12.4% in test [12]. The growth in [13] is -64.9% (active); in test [14], 44.9%; in test [15], 21.2%; in test [16], 42.6%; in test [17], 49.5%; in [18], 31.7%. Moreover, the results for the growth in [19] and in [20] were 37.8% and 30.3%, respectively.

For the molecule `CC1=NOCC(=O)N1`, the growth is 111% in test [1]; 92.1% in [2]; 117% in test [3]; 102% in [4]; 103% in test [5]; 107% in [6]. Moreover, the growth is 87.7% in test [7]; 99.3% in test [8]; 101% in [9]; 103% in test [10]; 102% in test [11]; 101% in [12]. Further, the growth in test [13] is 85.3%; in [14], 95.6%; in test [15], 94.7%; in [16], 95.2%; in [17] it was 99.7%; in [18] it was 102%. The growth in [19] was 89.1%; in [20], 99.4%.

Consider `COc1cccc(CC(C)=C(c2ccc(OCCCN(C)C)cc2)c2ccc(OCCCN(C)C)cc2)c1`, for which the growth in [1] was -94.4% (active); in test [2] it was -67.5% (active); in [3], -87% (active); in test [4] it was -82.2% (active); in [5] it was -89.5% (active); in test [6], -81.8% (active). Further, the growth in test [7] is -68.2% (active); in [8] it was -91.6% (active); in test [9] it was -82.3% (active); in test [10], -80% (active); in test [11] it was -78.4% (active); in test [12], -81.5% (active). For the same molecule, the growth in test [13] was -94.9% (active); in test [15], -94.8% (active); in test [16], -89.4% (active); in test [17], -95.3% (active); in test [18] it was -84.7% (active); in test [19] it was -79.6% (active).

Regarding `CC(=O)N1N=C(c2ccc(C)cc2)CC1c1cn(-c2ccccc2)nc1-c1cccc(Nc2ccnc3cc(Cl)ccc23)c1` (centres undefined), the growth in test [1] is 34.3%; in test [2], 15.1%; in [3] it was -2.79% (active); in [4], 58.9%; in [5], 67.8%; in [6], 73.7%. Further, the growth in test [7] is 109%; in test [8] it was 99.4%; in [9], 106%; in test [10], 87.3%; in test [11], 62.2%; in [12], 47.7%. The growth is 102% in [13]; 83.4% in test [14]; 14.9% in test [15]; 99.8% in test [16]; 82.2% in [18]; 10.4% in [19]. Moreover, in test [20], the growth was 51.9%.

For the molecule `COc1ccc(C2CC(c3cccc(Nc4ccnc5cc(Cl)ccc45)c3)=NN2c2ccccc2)cc1` (centres undefined), the growth in test [1] was 82.8%; in test [2], 20.7%; in test [3] it was 58.7%; in test [4], 74.2%; in test [5], 99%; in test [6], 71.2%. Further, the growth in test [7] is 23%; in [8], 65.4%; in test [9], 59.7%; in [10], 27%; in test [11], 46.6%; in test [12] it was 60.8%. Further, the growth in test [13] is 62.5%; in [14] it was 78.3%; in [15], 65.4%; in test [16] it was 67.5%; in test [18] it was 29.5%; in [19], 49%. In addition, the growth in test [20] was 84.9%.

Regarding `CC(C)c1[nH]ncc1-c1nc2ccc3[nH]ncc3c2c2c1CCCC2`, the growth is 33.9% in [1]; 42% in test [2]; 52.6% in test [3]; 35.6% in test [4]; -8.2% (active) in test [5]; 36.7% in test [6]. Further, the growth in [7] is 43.1%; in [8], 23%; in test [9] it was 44%; in test [10], 37.1%; in [11] it was 37.5%; in test [12], 35%. Also, the growth in test [13] is -3.19% (active); in test [14] it was 40.4%; in test [15], 37.7%; in test [16] it was 44.2%; in test [18], 34.1%; in test [19], 23.6%.

`COc1ccc(C(=O)/C=C/c2cn(-c3ccccc3)nc2-c2cccc(Nc3ccnc4cc(Cl)ccc34)c2)cc1`: the growth in [1] was 86.5%; in test [2], 85.9%; in test [3] it was 57.4%; in test [4], 70.8%; in test [5] it was 95.2%; in [6], 89.3%. The growth was 106% in test [7]; 103% in test [8]; 90.1% in test [9]; 110% in [10]; 101% in test [11]; 104% in [12]. In addition, the growth in test [13] is 99.5%; in test [14], 93.2%; in test [15] it was 94.9%; in [16], 87.4%; in [17] it was 88.4%; in [18] it was 89.9%. Moreover, the growth is 104% in [19] and 95.3% in test [20].

Turning to `CC(=O)c1cc(C(=O)c2ccc3c(c2)Sc2ccccc2N3)c2c(C)cccn12`, the growth in test [1] is 13.9%; in test [2], 7.8% (active); in [3], 62.3%; in test [4] it was 19.7%; in test [5], -7.81% (active); in test [6], 28.4%. Also, the growth in [7] is 4.09% (active); in test [8], -28.4% (active); in test [9], 77%; in [10] it was 16.9%; in test [11], 15.8%; in test [12] it was 12%. For the same molecule, the growth in [13] is 24.3%; in test [14], 33.8%; in test [15], 13.6%; in test [16], 26.8%; in [17] it was 8.21% (active); in test [18] it was 26.3%. The growth in [19] is 14.1%; in test [20] it was 62.5%.
